Assay results: PubChem BioAssay (Tox21)
Values joined by “and” are separate entries in the source; they are usually repeats but may differ in a detail not shown here. Equal values may be shown once. Records with an inconclusive call do not appear. Active and inactive are the calls of the source. Calls come from the whole dose curve; as a rule, active = well fitted curve in the direction sought with a large enough effect in the repeat runs; inconclusive = weak or mixed curves; inactive = no such curve, though single readings can be large; an effect the other way counts as inactive or inconclusive.

Tests used:
[1] = qHTS RealTime-Glo MT Cell Viability Assay in HepG2 cells - 24 hour (AID 1224867); note: nearly all actives have a fitted effect of over 50% in size
In short: (§1)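 Real-time, nonlytic viability: 600 HepG2 cells/well mixed with NanoLuc enzyme plus prosubstrate; 5 h settle, compound (DMSO) added by pintool; luminescence monitored over 40 h at 37 C.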

[2] = qHTS RealTime-Glo MT Cell Viability Assay in HEK293 cells - 32 hour (AID 1224868); note: top concentration of the series differs between compounds; nearly all actives have a fitted effect of over 50% in size
In short: (§2)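 Cells + reagent dispensed (600 cells/well, HEK293) → 5 h at 37 C/5% CO2 → 23 nL compound in DMSO pinned → 40 h at 37 C → luminescence read at 0, 8, 16, 24, 32, 40 h.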

[3] = A CellTox Green Cytotoxicity Assay to monitor cytotoxicity in HEK293 cells - 0 hour (AID 1224869); note: nearly all actives have a fitted effect of over 50% in size
In short: (§3)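 Read-out: fluorescence of a cell-impermeant cyanine dye staining DNA of dead cells, proportional to cytotoxicity. HEK293, 600 cells/well with reagent, compound (23 nL DMSO) added after 5 h; reads at 0, 8, 16, 24, 32, 40 h.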

[4] = qHTS RealTime-Glo MT Cell Viability Assay in HepG2 cells - 40 hour (AID 1224870); note: nearly all actives have a fitted effect of over 50% in size
In short: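 HepG2 cells (600/well) mixed with RealTime-Glo MT reagent, settled 5 h at 37 C/5% CO2 before compound addition. Nonlytic NanoLuc luminescence from viable-cell prosubstrate reduction read repeatedly during 40 h treatment at 37 C.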

[5] = A CellTox Green Cytotoxicity Assay to monitor cytotoxicity in HEK293 cells - 40 hour (AID 1224871); note: nearly all actives have a fitted effect of over 45% in size
In short: as §3

[6] = qHTS RealTime-Glo MT Cell Viability Assay in HEK293 cells - 16 hour (AID 1224872)
In short: as §2

[7] = qHTS RealTime-Glo MT Cell Viability Assay in HEK293 cells - 40 hour (AID 1224874); conditions: RealTime-Glo luminescence; max response: stronger effect = lower value; note: nearly all actives have a fitted effect of over 50% in size
In short: (§4)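 Luminescence readout at each listed time point; HEK293, 600 cells/well, RealTime-Glo MT reagent added with cells; compounds pinned (23 nL in DMSO) after 5 h at 37 C; continuous culture at 37 C.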

[8] = A CellTox Green Cytotoxicity Assay to monitor cytotoxicity in HEK293 cells - 24 hour (AID 1224875); note: series mostly up to about 77 µM; nearly all actives have a fitted effect of over 45% in size
In short: as §3

[9] = qHTS RealTime-Glo MT Cell Viability Assay in HepG2 cells - 32 hour (AID 1224877); note: nearly all actives have a fitted effect of over 55% in size
In short: as §1

[10] = A CellTox Green Cytotoxicity Assay to monitor cytotoxicity in HepG2 cells - 24 hour (AID 1224878); note: nearly all actives have a fitted effect of over 45% in size
In short: (§5)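 HepG2, 600 cells/well premixed w/ CellTox Green; 5 h settle, 37 C/5% CO2; pintool cpd add (DMSO); 37 C, 40 h; fluorescence read at 0, 8, 16, 24, 32, 40 h.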

[11] = A CellTox Green Cytotoxicity Assay to monitor cytotoxicity in HepG2 cells - 40 hour (AID 1224879); note: nearly all actives have a fitted effect of over 40% in size
In short: as §5

[12] = qHTS RealTime-Glo MT Cell Viability Assay in HEK293 cells - 0 hour (AID 1224880); note: top concentration of the series differs between compounds; nearly all actives have a fitted effect of over 45% in size
In short: as §4

[13] = A CellTox Green Cytotoxicity Assay to monitor cytotoxicity in HEK293 cells - 32 hour (AID 1224881); note: nearly all actives have a fitted effect of over 40% in size
In short: as §3

[14] = A CellTox Green Cytotoxicity Assay to monitor cytotoxicity in HepG2 cells - 0 hour (AID 1224882); note: nearly all actives have a fitted effect of over 35% in size
In short: as §5

[15] = A CellTox Green Cytotoxicity Assay to monitor cytotoxicity in HepG2 cells - 32 hour (AID 1224883); note: nearly all actives have a fitted effect of over 50% in size
In short: as §5

[16] = A CellTox Green Cytotoxicity Assay to monitor cytotoxicity in HEK293 cells - 8 hour (AID 1224884); note: nearly all actives have a fitted effect of over 35% in size
In short: as §3

[17] = A CellTox Green Cytotoxicity Assay to monitor cytotoxicity in HepG2 cells - 16 hour (AID 1224876); note: nearly all actives have a fitted effect of over 45% in size
In short: as §5
% is set by controls: 0 for no effect and ±100 for the full control effect.

O=NN1CCCCCCC1
inactive: outcome [1] | Potency [2] | Potency [3] | outcome [4] | Potency [5] | outcome [6] | max response [7] 6.51% and -7.12% | Potency [8] | outcome [9] | Potency [10] | Potency [11] | outcome [12] | Potency [13] | Potency [14] | Potency [15] | Potency [16]

CCCCCOC(=O)c1ccccc1C(=O)OCCCCC
inactive: Potency [2] | Potency [3] | outcome [4] | Potency [5] | outcome [6] | max response [7] -11.1% and -2.4% | Potency [8] | outcome [9] | Potency [10] | Potency [11] | Potency [13] | Potency [14] | Potency [15] | Potency [16]

CN(C)N=O
inactive: outcome [1] | Potency [2] | Potency [3] | outcome [4] | Potency [5] | outcome [6] | max response [7] 7.51% and -1.45% | Potency [8] | Potency [17] | outcome [9] | Potency [10] | Potency [11] | Potency [13] | Potency [14] | Potency [15] | Potency [16]

c1ccc2c(c1)oc1ccccc12
inactive: Potency [2] | Potency [3] | outcome [4] | outcome [6] | max response [7] -5.88% and -12.6% | Potency [8] | outcome [9] | Potency [10] | outcome [12] | Potency [13] | Potency [14] | Potency [16]

ClCc1cccnc1
inactive: Potency [2] | Potency [3] | outcome [4] | Potency [5] | outcome [6] | max response [7] 2.33% and -1.14% | Potency [8] | Potency [17] | outcome [9] | Potency [10] | Potency [11] | outcome [12] | Potency [13] | Potency [14] | Potency [15] | Potency [16]
